High-throughput results as filed in PubChem BioAssay.
CRFBP-R2 block = CRF-BP/CRF-R2 complex antagonism | HEK293 CRF-R2/CRF-BP, CRF-induced calcium fluorescence | inhibition, % at 11.8 µM | 350,000 tested, 0.59% active | AID 588475;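 active means inhibition of the ligand-induced calcium signal above about 50% at the single tested concentration, limit read from the data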
eIF4H FP inh = inhibitors of RNA binding by human eIF4H | eIF4H fluorescence polarization binding assay | Q15056 | 290,000 tested, 0.94% active | inhibition, % at 35 µM | AID 2012;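 further: calls also rest on retests at 20 µM and on dose response follow-up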
PABP polyA inh = PABP-poly(A) binding inhibition; P11940; PABP-poly(A) RNA binding, fluorescence polarization; inhibition, % at 35 µM; 290,000 tested, 1% active; AID 2014;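 further: calls also rest on retests at 20 µM and on dose response follow-up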
MLLE-PAM2 inh = inhibitors of microRNA-mediated deadenylation, human PABP1 MLLE binding | P11940 | GST-MLLE / FITC-PAM2 fluorescence polarization | inhibition, % at 20 µM | 360,000 tested, 0.36% active; in the data active means inhibition above about 35%, passing the limit was not always enough;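 further: plate controls were DMSO wells with GST-MLLE for no effect and wells lacking GST-MLLE protein for full effect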
PHOSPHO1 block = PHOSPHO1 (human) inhibition | Q8TCT1 | recombinant PHOSPHO1, absorbance phosphatase assay | inhibition, % at 13.3 µM | 290,000 tested, 1.1% active | AID 1565; in the data active means inhibition above about 60%
Target sequence (Q8TCT1 whole entry, looked up): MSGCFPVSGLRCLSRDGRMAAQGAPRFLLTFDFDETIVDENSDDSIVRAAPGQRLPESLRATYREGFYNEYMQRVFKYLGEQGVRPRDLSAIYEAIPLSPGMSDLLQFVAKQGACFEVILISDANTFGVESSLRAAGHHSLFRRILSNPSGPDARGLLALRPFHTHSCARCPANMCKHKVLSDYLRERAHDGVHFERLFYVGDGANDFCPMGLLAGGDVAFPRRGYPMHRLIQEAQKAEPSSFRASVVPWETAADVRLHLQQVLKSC
* hit, by the source's call; ? = inconclusive; / = no result shown. Most compounds without a hit are left out; they make up all but 2.6% or so of the library. Unless noted, how the calls were made is not given here.

SMILES | CRFBP-R2 block | eIF4H FP inh | PABP polyA inh | MLLE-PAM2 inh | PHOSPHO1 block
O=C(O)c1ccccc1NS(=O)(=O)c1cccc(C(F)(F)F)c1 | 24 | 9 | 10 | 7 | -11
Cc1ccc(NC(=S)N(CCCN2CCN(C)CC2)Cc2cccs2)cc1C | 9 | 6 | 106* | -64 | 36
N/C(Cc1ccccc1Sc1ccccc1)=N\O | 61* | -4 | -6 | -9 | 11
CSc1ccc(Cn2c(C)c(C(=O)NCc3ccc4c(c3)OCCO4)sc2=O)cc1 | / | / | / | -24 | /
COc1cccc(-n2nc(C(N)=O)c(O)cc2=O)c1 | 2 | -9 | -3 | -8 | 28
CCOC(=O)C1=C(C)Nc2ccccc2N=C1NC(=O)C1CCN(C(=O)c2ccccc2C)CC1 | -4 | / | / | 2 | /
Cc1[nH]c(=O)[nH]c(=O)c1C=CC(=O)NC(CO)CS(=O)Cc1ccccc1 (centres undefined) | -6 | / | / | -2 | /
CCOC(=O)CC1=C(C(=O)OCC)C(c2ccc(C)o2)C(C#N)=C(N)O1 (centres undefined) | 28 | 92* | 79* | 50* | -21
CCSc1nnc(NC(=O)CN2C(=O)N(C)C3(CCCCC3)C2=O)s1 | 12 | / | / | 3 | /
O=C(CCC1CCCC1)Nc1nnc(-c2ccc3c(c2)OCO3)s1 | 8 | 3 | 4 | -1 | -20
COc1ccccc1CCC(=O)Nc1ccc2c(c1)c(=O)n(C)n2C | / | / | / | 14 | /
CSc1ccc(Cn2c(C)c(C(=O)NCc3cccc(C(F)(F)F)c3)sc2=O)cc1 | / | / | / | -1 | /
Cc1ccc(Sc2c(C=O)c3ccccc3n2C)cc1 | 58* | 10 | 3 | 11 | -15
FC(F)(F)c1nnc2sc(-c3cccs3)nn12 | 52* | -9 | -17 | -5 | -4
O=C(NCc1n[nH]c(=S)n1-c1ccc(F)cc1)c1ccc(S(=O)(=O)N2CCCC2)cc1 | 1 | 10 | 6 | -5 | 96*
CCc1cc(C(=O)NNC(=S)NCc2ccccc2)cs1 | 13 | 0 | -2 | -9 | 91*
CC1=C2C3OC(=O)C(C)C3CCC2(C)C=C(Br)C1=O (centres undefined) | 5 | / | / | -5 | /
S=c1[nH]nc(-c2ccc(Cl)cc2)n1/N=C/C=C/c1ccco1 | -6 | 83* | 80* | -11 | 36
C=C1c2cc3c(cc2NC(=S)N1Cc1ccccc1)OCO3 | -16 | 3 | 14 | -13 | 70*
CC1CCCC(NC(=O)COC(=O)Cc2cn3ccsc3n2)C1C (centres undefined) | 39 | 11 | 10 | -81 | 96*
CC(=O)c1sc2nc(-c3ccco3)ccc2c1N | 18 | 91* | 84* | 30 | -4
Cc1ccc(S(=O)(=O)N(CC(=O)Nc2ccccc2C(=O)O)c2ccccc2C)cc1 | 19 | -6 | 11 | 1 | 22
S=c1[nH]nc(Nc2ccccc2Cl)s1 | -7 | 1 | 3 | 20 | 68*
O=C(Cn1cc(COc2ccc(Br)cc2[N+](=O)[O-])nn1)c1ccc(O)cc1 | 11 | / | / | -8 | /
CN(C)Cc1c(O)c(Cl)cc2c3c(c(=O)oc12)CCCC3 | -1 | 64* | 50* | 10 | 9
SMILES | CRFBP-R2 block | eIF4H FP inh | PABP polyA inh | MLLE-PAM2 inh | PHOSPHO1 block
COc1ccc(OC(=O)c2ccc(Cl)cc2)c(C(C)=O)c1 | 52* | 5 | 62 | -12 | -1
CCOc1ccc(CN(C)C(=O)CNC(=O)c2cc(OC)c(OC)c(OC)c2)cc1 | 3 | -10 | -7 | -5 | 24
CC(C)(C)c1ccc(C2=CC(c3ccccc3F)n3ncnc3N2)cc1 (centres undefined) | -4 | / | / | -2 | /
O=c1c2cc(N3CCOCC3)ccc2[nH]c(=S)n1Cc1ccc(Cl)cc1 | -50 | 4 | 16 | -85 | 82*
CCCCN(CCCC)Cc1cc(=O)oc2cc(OC)c(Cl)cc12 | / | / | / | -38 | /
Cc1nn(C(C)C(=O)O)c(=O)c2ccccc12 (centres undefined) | 57* | 0 | 0 | 1 | 36
C=CCN(CC=C)C(=S)Nc1ccc2nsnc2c1 | 0 | 13 | -6 | 52* | 28
C=CCn1c(SCC(=O)N2CCCC2)nc2scc(-c3cccs3)c2c1=O | -28 | 11 | 2 | 15 | 35
Cc1c(-c2ccc(/C=N/NC(=O)C(=O)Nc3ccccc3F)o2)cccc1[N+](=O)[O-] | -15 | 7 | -5 | -85 | 8
Nc1ccc2oc(-c3ccccc3Cl)cc(=O)c2c1O | -3 | 90* | 5.5* | 12 | -6
COc1ccc(-c2nc(CN3CCN(c4ncnc5ccccc45)CC3)c(C)o2)c(OC)c1 | -31 | 3 | 2 | 2 | 64*
Cc1ccccc1NC(=O)NCCN1C(=O)C2C3C=CC(C3)C2C1=O (centres undefined) | -15 | -3 | -14 | 0 | -6
